Data from PubChem BioAssay (EPA / NIEHS).
Activity calls are given as the source filed them. How the source made its calls: active means hit-call score of the fitted dose curve at least 0.9, where 1 is the maximum; inactive means score below 0.9.

Experiment: UKN2_HCS_IMR90_cell_viability: Viability Assessment in the University of Konstanz (UKN) Leist Lab Neural Crest Cell Migration Assay in human induced IMR90 Pluripotent Stem Cells (UKN2) (AID 2284233);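 further: cells exposed to compound for 24 h after a 24 h migration phase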
Procedure: UKN2_HCS_IMR90 is a cell-based, multiplexed-readout assay screening for neural crest cell migration and cell viability that uses IMR90 (neural crest cells differentiated from iPSC), a human embryo cell line, with measurements taken at […] after chemical dosing in a microplate: 96-well plate. UKN2, also known as cMINC, is an assay that uses IMR90 cells (neural crest cells differentiated from iPSC) as a model of neural crest cell migration. 24 hr after cell seeding, cell migration was initiated and proceeded for 24 hr. Then, chemical was applied, and after 24 hr of exposure migration and viability were assessed using high-content imaging of cells stained with calcein-AM and Hoechst H-33342.UKN2_HCS_IMR90_cell_viability is an assay component measured from the UKN2_HCS_IMR90 assay. It is designed to make measurements of enzyme activity, a form of viability reporter, as detected with Fluorescence intensity signals by HCS Fluorescent Imaging.The assay endpoint UKN2_HCS_IMR90_cell_viability was analyzed with bidirectional fitting relative to DMSO as the negative control and baseline of activity. Using a type of viability reporter, gain or loss-of-signal activity can be used to understand viability effects. To generalize the intended target to other relatable targets, this assay endpoint is annotated to the cell cycle intended target family, where the subfamily is viability.
The wells are coated with PLO/laminin/fibronectin. Then, silicone stoppers are placed into the wells of a 96-well plate. Cells are seeded around the stoppers and allowed to attach for 24 hours. Day 0: The silicone stoppers are removed and the medium is replaced with pre-warmed, fresh N2-S medium containing the cytokines EGF and FGF. Cells are allowed to migrate into the cell free area. Day 1: 25 ul of the 5x concentrated toxicants are added to the wells. The cells plus toxicants are incubated for 24 h. Day 2: Cells are stained with calcein-AM and Hoechst (H-33342) for 30 min before imaging with a high content imaging microscope. Quantification of migration and viability is done by high content imaging analysis.
In the case of `O=S1OCC2C(CO1)C1(Cl)C(Cl)=C(Cl)C2(Cl)C1(Cl)Cl` (stereo not given), the AC50 was 14.8 µM (active). In the case of `ClC1C(Cl)C(Cl)C(Cl)C(Cl)C1Cl` (stereo not given), the outcome was “inactive”. With `CC1(C)C(C=C(Cl)Cl)C1C(=O)OC(C#N)c1ccc(F)c(Oc2ccccc2)c1` (stereo not given) the outcome was “inactive”. With `O=[N+]([O-])/N=C1\NCCN1Cc1ccc(Cl)nc1` the outcome was “inactive”. With `CC1(c2ccc(Oc3ccccc3)cc2)OC(=O)N(Nc2ccccc2)C1=O` (stereo not given) the outcome was “inactive”. For `COP(=O)(OC)OC=C(Cl)Cl`, the outcome was “inactive”. In the case of `CC[C@H](C)[C@H]1O[C@]2(C=C[C@@H]1C)C[C@@H]1C[C@@H](C/C=C(\C)[C@@H](O[C@H]3C[C@H](OC)[C@@H](O[C@H]4C[C@H](OC)[C@@H](O)[C@H](C)O4)[C@H](C)O3)[C@@H](C)/C=C/C=C3\CO[C@@H]4[C@H](O)C(C)=C[C@@H](C(=O)O1)[C@]34O)O2` (tested in a mixture with another compound), the AC50 was 7.09 µM (active). For `CC(C)N(C(=O)COc1nnc(C(F)(F)F)s1)c1ccc(F)cc1`, the outcome was “inactive”. In the case of `O=C(O)COc1ccc(Cl)cc1Cl`, the outcome was “inactive”. For `O=C(O)C(F)(F)C(F)(F)C(F)(F)C(F)(F)C(F)(F)C(F)(F)C(F)(F)F`, the outcome was “inactive”.
